In PubChem BioAssay AID590 (National Center for Advancing Translational Sciences (NCATS), 2007):
In all, about 59,000 compounds went through this assay and about 6,500 (11%) were called active. Another 15% or so got no clear call; they are omitted. Cut-off read from the data, not from the text of the source: active = max dye-equivalent concentration above about 10 nM; inconclusive = mostly about 1.1 nM to 9.6 nM; inactive = weaker than that. Shown is part of a subset that was picked to be rich in actives.

assay: qHTS Assay for Spectroscopic Profiling in A350 Spectral Region; settings: Compound autofluorescence, 340/450 nm, Alexa 350 dye-equivalents; hits give high values

Question: Which max dye-equivalent concentration does the source give for `C[C@]1(O)CC[C@H]2[C@H]3CC=C4N5CCN=C5CC[C@@]4(C)[C@H]3CC[C@@]21C` here?
Answer: Its max dye-equivalent concentration is “inactive”.

Question: For `CCOC(=O)CCc1c(C)c2ccc(OCc3nn[nH]n3)c(C)c2oc1=O`, which max dye-equivalent concentration is on record?
Answer: The max dye-equivalent concentration was 30 nM (active).

Question: With `Cc1ccc(C(=O)CS(C)(=O)=O)cc1` as the compound, how does the max dye-equivalent concentration read?
Answer: The max dye-equivalent concentration was 19 nM (active).

Question: For `O=C1c2ccccc2C(=O)N1CCCSc1ccccc1`, which max dye-equivalent concentration is on record?
Answer: Its max dye-equivalent concentration is “inactive”.

Question: For `Cc1noc(C)c1-c1cc(NCc2cccnc2)ncn1`, which max dye-equivalent concentration is on record?
Answer: The max dye-equivalent concentration was “inactive”.

Question: Which max dye-equivalent concentration does the source give for `Cn1c(=O)c2[nH]c(NCC3CCCO3)nc2n(-c2ccccc2)c1=O` (stereo not given) here?
Answer: Its max dye-equivalent concentration is 11 nM (active).

Question: For `CCNc1nc(SCCOc2ccccc2)nc(N(C)C)n1`, which max dye-equivalent concentration is on record?
Answer: The max dye-equivalent concentration was “inactive”.

Question: With `COc1ccc(C2C(C(=O)N3CCN(c4ccc(OC)cc4)CC3)c3ccccc3C(=O)N2C)cc1` (stereo not given) as the compound, how does the max dye-equivalent concentration read?
Answer: The max dye-equivalent concentration was “inactive”.

Question: For `COC(=O)c1ccc(NC(=O)CSc2nnc(CNc3ccc(OC)cc3)n2C)cc1`, which max dye-equivalent concentration is on record?
Answer: The max dye-equivalent concentration was “inactive”.

Question: Which max dye-equivalent concentration does the source give for `CCSC1=C(C#N)C(=O)n2c1cc1c2CCCC1` here?
Answer: Its max dye-equivalent concentration is “inactive”.

Question: With `O=c1[nH]nc(CSCc2ccccc2Cl)[nH]1` as the compound, how does the max dye-equivalent concentration read?
Answer: Its max dye-equivalent concentration is “inactive”.

Question: With `CCOC(=O)CSc1nc2c(sc(=S)n2CCc2ccccc2)c(=O)n1Cc1ccco1` as the compound, how does the max dye-equivalent concentration read?
Answer: Its max dye-equivalent concentration is “inactive”.

Question: With `CCCCCNC(=O)Cc1ccc(OC)cc1` as the compound, how does the max dye-equivalent concentration read?
Answer: Its max dye-equivalent concentration is “inactive”.

Question: Which max dye-equivalent concentration does the source give for `CCC(CC)C(=O)Nc1cccc(C(=O)N2CCCC2)c1` here?
Answer: The max dye-equivalent concentration was “inactive”.

Question: Which max dye-equivalent concentration does the source give for `NC(=O)C1(N2CCCCC2)CCN(C(=O)c2ccc(C#Cc3ccccc3)o2)CC1` here?
Answer: Its max dye-equivalent concentration is “inactive”.

Question: With `N#C/C=C1\Sc2ccccc2C(=O)N1CC(=O)N1CCN(S(=O)(=O)c2ccccc2)CC1` as the compound, how does the max dye-equivalent concentration read?
Answer: The max dye-equivalent concentration was 15 nM (active).

Question: With `CCCCSc1nnc(-c2ccc(NC(=O)CC)cc2)n1C` as the compound, how does the max dye-equivalent concentration read?
Answer: Its max dye-equivalent concentration is “inactive”.

Question: Which max dye-equivalent concentration does the source give for `N#CCSc1nc2ccccc2c(=O)n1-c1ccccc1` here?
Answer: The max dye-equivalent concentration was “inactive”.

Question: With `COc1cccc(-c2cc(NCCc3c[nH]c4ccc(OC)cc34)ncn2)c1` as the compound, how does the max dye-equivalent concentration read?
Answer: The max dye-equivalent concentration was “inactive”.

Question: Which max dye-equivalent concentration does the source give for `CC1CCCN(c2ccc(C(=O)NCCc3ccccc3)cn2)C1` (stereo not given) here?
Answer: Its max dye-equivalent concentration is “inactive”.

Question: For `CC(=O)Nc1ccc(S(=O)(=O)Nc2nc3n(n2)C(c2ccccc2)CC(=O)N3)cc1` (stereo not given), which max dye-equivalent concentration is on record?
Answer: The max dye-equivalent concentration was “inactive”.

Question: With `CCSc1nc(=S)n(CC)c(C)c1C(C)=O` as the compound, how does the max dye-equivalent concentration read?
Answer: The max dye-equivalent concentration was “inactive”.

Question: Which max dye-equivalent concentration does the source give for `CN1CCN(CC(=O)C23CC4CC(CC(C4)C2)C3)CC1` here?
Answer: The max dye-equivalent concentration was “inactive”.

Question: Which max dye-equivalent concentration does the source give for `Cc1ccc(S(=O)(=O)c2c(N)n(C)c3nc4ccccc4nc23)cc1` here?
Answer: The max dye-equivalent concentration was 3600 nM (active).

Question: For `COc1ccc(S(=O)(=O)N2CCCC(C(=O)N3CCN(C)CC3)C2)cc1C` (stereo not given), which max dye-equivalent concentration is on record?
Answer: The max dye-equivalent concentration was “inactive”.

Question: With `O=c1cc(-c2ccccc2)[nH]c2nc(Cl)ccc12` as the compound, how does the max dye-equivalent concentration read?
Answer: Its max dye-equivalent concentration is 69 nM (active).

Question: Which max dye-equivalent concentration does the source give for `O=C(CSc1nnc(-c2c[nH]c3ccccc23)n1-c1ccc(F)cc1)NCc1ccco1` here?
Answer: Its max dye-equivalent concentration is “inactive”.

Question: Which max dye-equivalent concentration does the source give for `COC(=O)COc1ccc(S(=O)(=O)N2CCOCC2)cc1` here?
Answer: Its max dye-equivalent concentration is “inactive”.

Question: Which max dye-equivalent concentration does the source give for `CCCn1c(SCC(=O)Nc2c(C)cccc2C)nnc1C(C)C` here?
Answer: Its max dye-equivalent concentration is “inactive”.

Question: For `O=C(NCCCCO)C(F)(F)C(F)(F)C(F)(F)C(=O)NCCCCO`, which max dye-equivalent concentration is on record?
Answer: The max dye-equivalent concentration was “inactive”.
